Measurements as given in PubChem BioAssay.
The source made the active and inactive calls. Unless noted, the rule behind the calls is not given here.

Key:
[1] = system: Wnt5a (protein binding on small-molecule microarray); test: Wnt5a binders on small-molecule microarray, primary screen, biophysical, 635/667 nm fluorescence (AID 1142); conditions: 635 nm fluorescence, higher = more signal;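 note: fluorescence read at 667 nm with signal to noise per printed feature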
[2] = cell viability in Huh7 cells, primary screen, cytotoxicity control for HCV replication inhibitor project, CellTiter-Glo luminescence, basal, 48 h (AID 1143); conditions: Huh7 HCV replicon, higher = more signal, called active from +8 up or from −8 down;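 note: Huh7 hepatoma cells carrying a hepatitis C replication reporter with no stimulus; test concentration not given here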
[3] = P. aeruginosa biofilm formation inhibitors, primary screen, PAO1 strain, BacTiter-Glo luminescence, LB-PBS (AID 1144); conditions: 12 h, higher = more signal
[4] = CREB reporter modulators without forskolin, primary screen, cell-based, PC12, CRE-LacZ reporter, unstimulated (AID 1145); conditions: no forskolin, luminescence, 4.5 h, higher = more signal, called active from +8 up or from −8 down
[5] = CREB reporter modulators under forskolin, primary screen, cell-based, PC12, CRE-LacZ reporter, forskolin-stimulated (AID 1146); conditions: luminescence, 4.5 h, higher = more signal, called active from +8 up or from −8 down;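 note: PC12 cells with 6xCRE LacZ reporter stimulated by forskolin 10 µM; beta-galactosidase reporter signal reflecting CREB driven transcription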
[6] = molecular target: Streptavidin (Streptomyces avidinii) (UniProt P22629); test: streptavidin binders on small-molecule microarray, primary screen, artefact control for SMM compound annotation, biophysical, 635/667 nm fluorescence (AID 1147); conditions: streptavidin binding, higher = more signal;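 note: signal reflects streptavidin binding to arrayed compounds as a control protein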
Sequence of Streptavidin (Streptomyces avidinii) (P22629 whole entry, looked up): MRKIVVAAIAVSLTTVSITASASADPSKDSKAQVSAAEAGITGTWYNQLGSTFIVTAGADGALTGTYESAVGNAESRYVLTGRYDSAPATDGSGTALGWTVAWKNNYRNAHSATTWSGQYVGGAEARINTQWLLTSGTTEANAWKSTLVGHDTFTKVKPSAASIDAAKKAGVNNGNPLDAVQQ

[7] = small-molecule binders of probe aInhba, primary screen, biochemical, small-molecule microarray, 635/667 nm fluorescence (AID 1148); conditions: higher = more signal;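 note: score merges 667nm spot fluorescence with signal-to-noise for antibody binding to printed compounds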
[8] = molecular target: Torsin-1A (Homo sapiens) (UniProt O14656); test: torsin A binders from cell lysate, primary screen, small-molecule microarray, wild-type, 635/667 nm (AID 1149); conditions: COS7 hTOR1A-WT lysate, 635 nm fluorescence, higher = more signal
Sequence of Torsin-1A (Homo sapiens) (O14656 whole entry, looked up): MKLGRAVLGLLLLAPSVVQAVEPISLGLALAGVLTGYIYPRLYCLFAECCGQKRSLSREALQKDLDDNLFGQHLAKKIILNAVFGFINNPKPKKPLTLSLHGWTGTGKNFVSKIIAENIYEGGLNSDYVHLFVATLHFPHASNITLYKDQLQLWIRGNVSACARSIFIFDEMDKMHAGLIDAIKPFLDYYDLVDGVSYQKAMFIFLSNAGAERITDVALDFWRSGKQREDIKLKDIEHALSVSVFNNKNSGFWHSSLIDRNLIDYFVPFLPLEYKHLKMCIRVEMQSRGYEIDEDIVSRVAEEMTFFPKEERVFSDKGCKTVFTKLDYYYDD

[9] = molecular target: Torsin-1A (Homo sapiens) (UniProt O14656); test: small-molecule binders of mutant TOR1A in lysate, primary screen, cell lysate, small-molecule microarray, COS7 lysate, 635/667 nm fluorescence (AID 1150); conditions: COS7 hTOR1A mutant lysate, 635 nm fluorescence, higher = more signal;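 note: score pools 667 nm emission and signal to noise measuring lysate protein binding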
[10] = system: Sonic hedgehog protein (Shh); test: small-molecule binders of Shh protein, primary screen, biochemical, small-molecule microarray, 635/667 nm fluorescence (AID 1151); conditions: small-molecule microarray binding, 635 nm fluorescence; higher = more signal;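 note: Shh protein binding to compounds spotted on small-molecule microarray slides; score combines spot fluorescence intensity with signal-to-noise across triplicate slides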
[11] = E. coli DRC41 culture turbidity changes, primary screen, E. coli filamentation inducer project, strain DRC41, OD650, 48 h (AID 1152);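 note: E. coli MC1000 strain DRC41 lacking acrAB efflux pump and sulA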; conditions: E. coli DRC41 (acrAB sulA), higher = more signal, called active from +8 up or from −8 down
[12] = small-molecule binders of probe aLefty1, primary screen, biochemical, small-molecule microarray, 635/667 nm fluorescence (AID 1153); conditions: higher = more signal;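 note: score merges spot fluorescence with signal-to-noise ratio from the scanned slide images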
[13] = PSAC antagonists in infected red cells, primary screen, cell-based, P. falciparum Indochina, OD700, 1 h (AID 1154); conditions: P. falciparum Indochina infected RBC osmotic lysis, higher = more signal, called active from +8 up or from −8 down
[14] = PSAC antagonists in infected red cells, primary screen, cell-based, P. falciparum Indochina, OD700, 2 h (AID 1155);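 note: lysis reports solute entry through the parasite surface anion channel PSAC; channel blockers reduce lysis of infected cells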; conditions: P. falciparum Indochina infected erythrocytes, osmotic lysis OD700; higher = more signal, called active from +8 up or from −8 down
[15] = osmotic lysis modulators in infected erythrocytes, primary screen, PSAC antagonist project, cell-based, P. falciparum Indochina, OD700, 3 h (AID 1156); conditions: higher = more signal, called active from +8 up or from −8 down
[16] = PSAC antagonists in infected red cells, primary screen, cell-based, P. falciparum Indochina, OD700, 18 h (AID 1157); conditions: P. falciparum Indochina infected erythrocytes, osmotic lysis OD700, 18 h; higher = more signal, called active from +8 up or from −8 down
[17] = modulators of S6 phosphorylation in cells, primary screen, cell-based, A549, cytoblot, luminescence, serum-stimulated (AID 1158); conditions: A549 phospho-S6 cytoblot, 5 h, higher = more signal;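 note: serum-stimulated A549 lung adenocarcinoma cells; signal is phosphorylated S6 detected by cytoblot immunostaining with HRP secondary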
[18] = molecular target: NADPH oxidase 2 (Homo sapiens) (UniProt P04839); test: NOX2-dependent H2O2 signal modulators, primary screen, NOX inhibitor project, cell-based, HEK293-NOX2, PMA-stimulated, Amplex Red fluorescence (AID 1159); conditions: 45 min, higher = more signal, called active from +8 up or from −8 down; note: test concentration not given here
Sequence of NADPH oxidase 2 (Homo sapiens) (P04839 whole entry, looked up): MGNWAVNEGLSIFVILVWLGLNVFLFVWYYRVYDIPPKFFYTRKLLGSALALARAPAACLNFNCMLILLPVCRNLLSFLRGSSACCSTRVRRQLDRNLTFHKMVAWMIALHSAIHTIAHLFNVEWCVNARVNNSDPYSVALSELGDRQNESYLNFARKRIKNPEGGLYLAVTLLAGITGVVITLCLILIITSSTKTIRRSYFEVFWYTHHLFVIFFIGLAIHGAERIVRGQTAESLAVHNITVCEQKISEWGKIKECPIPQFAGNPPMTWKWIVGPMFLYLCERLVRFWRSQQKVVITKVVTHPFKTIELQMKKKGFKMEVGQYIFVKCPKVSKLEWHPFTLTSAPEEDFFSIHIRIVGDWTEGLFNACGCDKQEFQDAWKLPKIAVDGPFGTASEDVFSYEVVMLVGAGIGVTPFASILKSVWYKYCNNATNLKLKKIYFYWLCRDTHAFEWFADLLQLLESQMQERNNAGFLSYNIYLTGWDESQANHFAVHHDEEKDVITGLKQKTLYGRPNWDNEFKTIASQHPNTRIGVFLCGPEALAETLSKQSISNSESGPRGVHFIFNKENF

[19] = molecular target: NADPH oxidase 4 (Homo sapiens) (UniProt Q9NPH5); test: NOX4-dependent H2O2 signal modulators, primary screen, NOX inhibitor project, cell-based, HEK293-NOX4, tetracycline-induced, Amplex Red fluorescence (AID 1160); conditions: 45 min, higher = more signal, called active from +8 up or from −8 down
Sequence of NADPH oxidase 4 (Homo sapiens) (Q9NPH5 whole entry, looked up): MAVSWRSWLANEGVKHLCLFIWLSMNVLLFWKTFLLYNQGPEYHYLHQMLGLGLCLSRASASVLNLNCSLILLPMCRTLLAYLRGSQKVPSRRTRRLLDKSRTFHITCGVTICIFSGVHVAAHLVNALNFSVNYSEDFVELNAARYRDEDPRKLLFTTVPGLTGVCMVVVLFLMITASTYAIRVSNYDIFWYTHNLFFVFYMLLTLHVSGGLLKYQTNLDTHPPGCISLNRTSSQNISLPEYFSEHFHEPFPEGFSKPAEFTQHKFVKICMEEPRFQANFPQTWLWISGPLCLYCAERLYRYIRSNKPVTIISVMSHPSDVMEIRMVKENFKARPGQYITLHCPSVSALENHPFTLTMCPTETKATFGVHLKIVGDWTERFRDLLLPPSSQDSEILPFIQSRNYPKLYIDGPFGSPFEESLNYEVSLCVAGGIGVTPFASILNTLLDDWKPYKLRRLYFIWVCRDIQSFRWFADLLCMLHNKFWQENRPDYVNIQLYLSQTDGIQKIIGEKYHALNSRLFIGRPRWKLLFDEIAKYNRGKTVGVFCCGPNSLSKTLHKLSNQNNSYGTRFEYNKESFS

[20] = molecular target: NADPH oxidase 5 (Homo sapiens) (UniProt Q96PH1); test: NOX5-dependent H2O2 signal modulators, primary screen, NOX inhibitor project, cell-based, HEK293-NOX5, Amplex Red fluorescence (AID 1161); conditions: HEK293-NOX5, ionomycin, 45 min, higher = more signal
Sequence of NADPH oxidase 5 (Homo sapiens) (Q96PH1 whole entry, looked up): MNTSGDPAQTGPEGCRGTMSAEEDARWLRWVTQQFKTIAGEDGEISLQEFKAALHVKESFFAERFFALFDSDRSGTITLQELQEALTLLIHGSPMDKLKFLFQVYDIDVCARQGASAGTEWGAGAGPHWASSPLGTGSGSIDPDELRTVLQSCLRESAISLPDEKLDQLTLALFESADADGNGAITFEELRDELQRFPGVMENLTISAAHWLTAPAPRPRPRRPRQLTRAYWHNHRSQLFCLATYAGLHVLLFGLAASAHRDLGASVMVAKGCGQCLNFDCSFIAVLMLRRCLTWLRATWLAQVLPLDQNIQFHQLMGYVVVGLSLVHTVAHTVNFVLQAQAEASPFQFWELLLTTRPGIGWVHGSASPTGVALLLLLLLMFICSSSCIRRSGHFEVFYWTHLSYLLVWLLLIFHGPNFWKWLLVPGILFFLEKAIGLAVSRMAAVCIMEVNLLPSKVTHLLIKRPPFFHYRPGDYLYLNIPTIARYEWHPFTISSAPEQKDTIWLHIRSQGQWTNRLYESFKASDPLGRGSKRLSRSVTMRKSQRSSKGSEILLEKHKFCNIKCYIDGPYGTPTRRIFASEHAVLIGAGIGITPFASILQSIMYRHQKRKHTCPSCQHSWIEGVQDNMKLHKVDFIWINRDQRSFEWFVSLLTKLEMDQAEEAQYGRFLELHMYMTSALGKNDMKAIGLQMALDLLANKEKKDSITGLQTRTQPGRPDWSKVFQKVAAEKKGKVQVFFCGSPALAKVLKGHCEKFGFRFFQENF

Compound	composite z-score [1]	z-score [2]	z-score [3]	z-score [4]	z-score [5]	composite z-score [6]	composite z-score [7]	composite z-score [8]	composite z-score [9]	composite z-score [10]	z-score [11]	composite z-score [12]	z-score [13]	z-score [14]	z-score [15]	z-score [16]	z-score [17]	z-score [18]	z-score [19]	z-score [20]
COc1cc2c(cc1OC)CN(C(=O)[C@@H]1[C@H]3C(=O)O[C@H](c4ccccc4)[C@H](c4ccccc4)N3[C@H](c3ccccc3OCCO)[C@@]13C(=O)Nc1ccc(C#CCCO)cc13)CC2	0.283	-1.65 (inactive)	0.219 (inactive)	0.505 (inactive)	-0.988 (inactive)	0.442	0.196	0.0499	0.344	1.13	0.761 (inactive)	0.751	2.28 (inactive)	1.05 (inactive)	0.85 (inactive)	0.565 (inactive)	0.212	1.29 (inactive)	1.15 (inactive)	0.301
COc1cc2c(cc1OC)CN(C(=O)[C@H]1[C@@H]3C(=O)O[C@@H](c4ccccc4)[C@@H](c4ccccc4)N3[C@@H](c3ccc(O)cc3)[C@]13C(=O)Nc1ccccc13)CC2	0.0185	-1.57 (inactive)	-0.219 (inactive)	0.358 (inactive)	0.282 (inactive)	-0.805	0.417	0.191	1.36	0.931	-0.444 (inactive)	0.0036	0.734 (inactive)	-0.397 (inactive)	-0.473 (inactive)	0.801 (inactive)	0.0493	0.96 (inactive)	0.754 (inactive)	1.37
C[N+](C)(C)CCCCNC(=O)[C@@H]1C[C@@H]2C(=O)N[C@@H](Cc3ccccc3)C(=O)N2[C@@H]1c1cccc(OCCO)c1	0.175	-0.36 (inactive)	-0.314 (inactive)	-0.26 (inactive)	-0.471 (inactive)	-1.02	-0.179	0.938	0.713	1.91	1.04 (inactive)	-0.0094	3.16 (inactive)	0.469 (inactive)	-1.44 (inactive)	0.13 (inactive)	1.91	-0.682 (inactive)	-0.331 (inactive)	0.856
COCC(=C=CC[C@@H](O)c1cccc(OCCO)c1)C[C@@H](O)c1ccccn1	0.0068	0.0726 (inactive)	0.786 (inactive)	0.378 (inactive)	-1.16 (inactive)	-0.229	-0.0403	0.839	0.344	1.29	0.335 (inactive)	0.0903	12 (active)	1.42 (inactive)	0.97 (inactive)	0.675 (inactive)	-0.613	1.96 (inactive)	0.744 (inactive)	0.254
C=CCC(OC(C)=O)[C@@H]1[C@@H](N(Cc2ccc(-c3ccccc3)cc2)C(=O)Cc2ccc(OC)cc2)c2cc(OCCCO)ccc2N1C(=O)Cc1ccc2ccccc2c1 (stereo not given in full)	-0.263	-1.45 (inactive)	0.294 (inactive)	0.745 (inactive)	0.358 (inactive)	0.192	-0.0221	-0.921	0.616	0.412	-0.59 (inactive)	-0.0654	0.747 (inactive)	0.314 (inactive)	0.198 (inactive)	0.186 (inactive)	-0.185	0.304 (inactive)	1.09 (inactive)	1.35
C=CCNC(=O)[C@@H]1[C@H]2C(=O)O[C@H](c3ccccc3)[C@H](c3ccccc3)N2[C@H](c2ccc(O)cc2)[C@@]12C(=O)N(C(=O)OCCOC)c1ccc(C#CCNC(N)=O)cc12	0.468	-2.23 (inactive)	-0.298 (inactive)	0.35 (inactive)	0.273 (inactive)	0.61	-0.131	0.699	0.594	1.45	0.411 (inactive)	0.0012	0.691 (inactive)	-0.836 (inactive)	0.537 (inactive)	-1.18 (inactive)	1.32	1.08 (inactive)	0.438 (inactive)	0.421
COCCOC(=O)N1C(=O)[C@@]2(c3cc(C#CCC(C(=O)OC)C(=O)OC)ccc31)[C@H](c1ccccc1OCCO)N1[C@H](c3ccccc3)[C@H](c3ccccc3)OC(=O)[C@H]1[C@@H]2C(=O)NC[C@H](O)c1ccccc1	0.851	-4.23 (inactive)	0.166 (inactive)	-0.195 (inactive)	2.22 (inactive)	0.0919	0.158	0.555	0.389	1.98	-0.165 (inactive)	0.557	1.95 (inactive)	1.35 (inactive)	-0.0048 (inactive)	0.781 (inactive)	0.213	1.57 (inactive)	1.07 (inactive)	1.41
[N-]=[N+]=NCc1ccccc1[C@@H]1OC(c2ccc(OCCCO)cc2)=N[C@]1(Cc1ccccc1)C(=O)NCC(O)CO (stereo not given in full)	0.334	-1.58 (inactive)	0.0756 (inactive)	1.27 (inactive)	-0.757 (inactive)	0.255	0.84	0.281	0.294	-0.492	-0.0722 (inactive)	0.484	13.5 (active)	1.15 (inactive)	0.942 (inactive)	0.123 (inactive)	-0.319	-0.847 (inactive)	1.7 (inactive)	-0.0855
